High-throughput results deposited in PubChem BioAssay by Broad Institute.
Rows were chosen to be rich in hits. Some 6.7% of all compounds tested hit in one or more screens of this group.
C diff HTS: C. difficile growth inhibitors, primary screen, HTS; 0.25% of 86,000 active; growth activity, negative = inhibition, % at 16 µg/mL (by protocol); AID 1259249, 2017; Clostridium difficile clinical isolate growth, OD600, 24 h; stronger effect = lower value;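 active means mean growth activity at or below -80% and every replicate also at or below -80%; inconclusive means mean at or below -80% but some replicate above -80%; inactive means mean growth activity above -80%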;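 further: 0% = DMSO wells and -100% = levofloxacin 16 µg/mL wells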
Pf Dd2 growth: P. falciparum Dd2 growth inhibitors, primary screen, SYBR Green fluorescence, single dose replicates. 72 h; stronger effect = lower value. activity change, % at 10 µM. 2.3% of 94,000 active; in the data active means activity change below about -80%; inconclusive means no clear call, values can overlap the other calls
T cruzi growth-1: T. cruzi intracellular proliferation inhibitors, primary screen, cell-based, beta-gal Tulahuen parasites, NIH3T3 host, luminescence; T. cruzi beta-gal in NIH3T3, GalScreen luminescence, 90 h; inhibition, % at 8.34 µM; 5.9% of 77,000 active; AID 624255, 2012;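 active means mean inhibition above about 93%, with at least 55% of replicates each passing it, limit read from the data, passing the limit was not always enough; inconclusive means only one of those two conditions holds; inactive means neither condition holds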
T cruzi growth-2: T. cruzi intracellular proliferation inhibitors, confirmation, cell-based, NIH3T3 host, beta-gal parasite, luminescence, cherry-pick; AID 651739, 2012; inhibition, % at 8.35 µM; 72% of 5,600 active; shares compounds with T cruzi growth-1; T. cruzi beta-gal in NIH3T3, GalScreen luminescence, 90 h;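 active means mean replicate inhibition above about 95% and at least 55% of replicates individually reaching it, limit read from the data; inconclusive means only one of the two criteria is met; inactive means neither criterion is met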
T cruzi growth-3: inhibitors of intracellular T. cruzi replication, confirmation, NIH3T3 host cells, beta-gal parasites, cherry-pick, set 2. shares compounds with T cruzi growth-1. T. cruzi beta-gal in NIH3T3, GalScreen luminescence, 90 h. inhibition, % at 2.09 µM. 21% of 5,600 active. AID 651740, 2012;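 active means mean inhibition above about 95%, with at least 55% of replicates also reaching it, limit read from the data; inconclusive means meets just one of the two conditions; inactive means meets neither condition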;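 further: plate controls were neutral control median for no effect and positive control median for full effect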
3T3 cytotox: cytotoxicity in mouse NIH/3T3 fibroblasts, confirmation, cytotoxicity control for T. cruzi proliferation inhibitor project, cell-based, cherry-pick, single point; 14% of 5,600 active; NIH/3T3 viability, CellTiter-Glo ATP luminescence, 90 h; shares compounds with T cruzi growth-1; cytotoxicity (signal decrease), % at 8.35 µM;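 active means mean signal decrease across replicates above about 35% based on untreated-well scatter, with enough replicates individually passing, limit read from the data; inconclusive means no rule stated though some were filed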;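 further: 0% = median of neutral control wells and 100% = median of positive control wells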
3T3 cytotox 2: NIH/3T3 fibroblast cytotoxicity, confirmation, cytotoxicity control, cell-based, cherry-pick, single point, set 2. shares compounds with T cruzi growth-1. NIH/3T3 viability, CellTiter-Glo ATP luminescence, 90 h. inhibition, % at 24.9 µM. 56% of 5,600 active;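 active means mean loss of cell viability signal at or above a set limit, and enough replicates individually reaching it; inconclusive means meets only the mean limit or only the replicate share; inactive means meets neither condition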;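 further: 0% = median of neutral control wells and 100% = median of positive control wells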
Active calls of the source: *.

CN1c2ccc(-c3cccc(C#N)c3)cc2[C@@H]2[C@@H](CCN2C(=O)Cc2ccccn2)[C@H]1CO was read as C diff HTS -15, Pf Dd2 growth -54 and T cruzi growth-1 87.
For Cc1noc(C)c1NC(=O)Nc1cccc2c1O[C@@H](CN(C)C(=O)NC1CCCCC1)[C@@H](C)CN([C@H](C)CO)C2=O the results were C diff HTS 0, Pf Dd2 growth 9 and T cruzi growth-1 51.
For C[C@H](CO)N1C[C@H](C)[C@H](CN(C)Cc2cncnc2)Oc2cc(-c3ccncc3)ccc2S1(=O)=O the results were C diff HTS 3, Pf Dd2 growth 13, T cruzi growth-1 inconclusive, T cruzi growth-2 79, T cruzi growth-3 79, 3T3 cytotox 46* and 3T3 cytotox 2 49*.
`CO[C@H]1CN(C)C(=O)c2cc(NC(=O)NC(C)C)ccc2OC[C@H](C)N(Cc2cncnc2)C[C@H]1C` gave C diff HTS -13, Pf Dd2 growth 24 and T cruzi growth-1 -2.
`Cc1ccc(S(=O)(=O)N(C)C[C@@H]2Oc3ncc(C#CCC(C)C)cc3C(=O)N([C@@H](C)CO)C[C@H]2C)cc1` gave C diff HTS -9, Pf Dd2 growth -26, T cruzi growth-1 117*, T cruzi growth-2 104*, T cruzi growth-3 85, 3T3 cytotox 11 and 3T3 cytotox 2 102*.
COc1ccc2c3c([nH]c2c1)[C@@H](CO)N(C(=O)C1CCCC1)CC31CCN(C)CC1 was read as C diff HTS 1 and Pf Dd2 growth 30.
Screening CN(C)CC(=O)N1[C@H](C#N)[C@@H](c2ccc(C#CC3CCCC3)cc2)[C@@H]1CO returned C diff HTS -3, Pf Dd2 growth 4, T cruzi growth-1 inconclusive, T cruzi growth-2 85, T cruzi growth-3 22, 3T3 cytotox 3 and 3T3 cytotox 2 105*.
COc1ccc(S(=O)(=O)N(C)C[C@@H]2Oc3ccc(NC(=O)Cn4cnnn4)cc3C(=O)N([C@@H](C)CO)C[C@H]2C)cc1 was read as C diff HTS -3, Pf Dd2 growth 19 and T cruzi growth-1 -15.
N#Cc1cccc(-c2ccc3c(c2)[C@H]2[C@H](CCN2C(=O)c2ccncc2)[C@@H](CO)N3)c1 was read as C diff HTS -3, Pf Dd2 growth -27 and T cruzi growth-1 75.
Screening O=S(=O)(c1ccccc1)N1CCCCN2[C@@H](CO)[C@H](c3ccc(-c4ccccc4)cc3)[C@@H]2C1 returned C diff HTS 2, Pf Dd2 growth 21 and T cruzi growth-1 76.
For O=C(Nc1ccc(F)cc1)N1CCCCN2[C@H](CO)[C@@H](c3ccc(C#Cc4ccccc4)cc3)[C@H]2C1 the results were C diff HTS 16, Pf Dd2 growth -66 and T cruzi growth-1 82.
CCNC(=O)[C@H]1[C@H](CO)[C@H]2Cn3c(ccc(-c4ccccc4)c3=O)[C@@H]1N2C(=O)c1ccccn1 was read as C diff HTS -4, Pf Dd2 growth 1 and T cruzi growth-1 5.
Screening CC(C)NC(=O)Nc1ccc2c(c1)C(=O)N([C@@H](C)CO)C[C@@H](C)[C@H](CN(C)C(=O)c1ccncc1)OCCCC[C@@H](C)O2 returned C diff HTS -3, Pf Dd2 growth 30 and T cruzi growth-1 -2.
`CCC(=O)N1[C@@H]2Cn3c(cccc3=O)[C@H]1[C@@H](C(=O)N1CCCCC1)[C@@H]2CO` gave C diff HTS -4, Pf Dd2 growth -13 and T cruzi growth-1 94.
Screening CN1C(=O)c2cc(NC(=O)Cc3cccs3)ccc2OC[C@@H]2O[C@@H](CC(=O)N[C@@H]3CCN(Cc4ccccc4)C3)CC[C@@H]21 returned C diff HTS -2 and T cruzi growth-1 93.
`CO[C@H]1CN(C)C(=O)c2ccc(NC(=O)C3CC3)cc2OC[C@H](C)N(C(=O)c2ccncc2)C[C@H]1C` gave C diff HTS -1, Pf Dd2 growth -55 and T cruzi growth-1 2.
For COc1ccc(S(=O)(=O)Nc2ccc3c(c2)OC[C@@H](C)N(Cc2cc(F)ccc2F)C[C@@H](C)[C@H](OC)CN(C)C3=O)cc1 the results were Pf Dd2 growth -39, T cruzi growth-1 122*, T cruzi growth-2 110*, T cruzi growth-3 83, 3T3 cytotox -14 and 3T3 cytotox 2 -9.
`C[C@H](CO)N1C[C@H](C)[C@@H](CN(C)Cc2ccc(C(F)(F)F)cc2)Oc2ccc(NC(=O)Nc3ccccc3)cc2C1=O` gave C diff HTS 0, Pf Dd2 growth -79 and T cruzi growth-1 51.
For COc1ccc(NC(=O)N2CCCCN3[C@H](CO)[C@@H](c4ccc(C#Cc5ccccc5)cc4)[C@H]3C2)cc1 the results were C diff HTS 2, Pf Dd2 growth -8, T cruzi growth-1 107*, T cruzi growth-2 96*, T cruzi growth-3 104*, 3T3 cytotox 91* and 3T3 cytotox 2 104*.
Screening Cc1ccc(S(=O)(=O)Nc2ccc3c(c2)C(=O)N([C@H](C)CO)C[C@H](C)[C@@H](CN(C)Cc2ccc(Cl)c(Cl)c2)O3)cc1 returned C diff HTS 21, Pf Dd2 growth -2 and T cruzi growth-1 63.
Screening C[C@@H]1CCCCO[C@@H](CN(C)C(=O)Cc2ccccc2)[C@@H](C)CN([C@H](C)CO)C(=O)c2cc(NC(=O)c3ccccc3)ccc2O1 returned C diff HTS 0, Pf Dd2 growth -6 and T cruzi growth-1 22.
COc1ccc(NC(=O)N2CC(=O)N3[C@@H](CO)[C@@H](c4ccc(/C=C/c5ccccc5)cc4)[C@@H]3C2)cc1 was read as C diff HTS 8 and Pf Dd2 growth -32.
Screening C[C@@H]1CCCCO[C@H](CN(C)S(=O)(=O)c2cn(C)cn2)[C@H](C)CN([C@H](C)CO)C(=O)c2cc(NS(=O)(=O)c3ccccc3)ccc2O1 returned C diff HTS 6 and Pf Dd2 growth -26.
Screening C[C@H](CO)N1C[C@H](C)[C@H](CN(C)C(=O)Nc2ccc(C(F)(F)F)cc2)OCCCC[C@H](C)Oc2ccc(NC(=O)Cc3ccccc3)cc2C1=O returned C diff HTS 0, Pf Dd2 growth -43, T cruzi growth-1 inconclusive, T cruzi growth-2 103*, T cruzi growth-3 102*, 3T3 cytotox 18 and 3T3 cytotox 2 33*.
